One experiment relates to HaCat. Put plainly: Cytotoxic Profiling of Annotated Libraries Using Quantitative High-Throughput Screening (AID 1296008). On max response: on the % scale 0 is the no-effect control and ±100 the full control effect. To be noted: Five cell lines viability, CellTiter-Glo ATP luminescence, 48-72 h; max response: hits give low values. Summed up:
(§1)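 Cytotoxicity was measured as CellTiter-Glo ATP luminescence, read after 10 min at room temperature. Compound treatment of the cells lasted 48 or 72 hr at 37 degrees Celsius in a qHTS format.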
For orientation: ATP-based viability assays read luminescence as a measure of living cells.

For the next experiment, the system named is KB-3-1. Described as above. To be noted: Five cell lines viability, CellTiter-Glo ATP luminescence, 48-72 h; max response: hits give low values. Summed up:
as §1

The next experiment concerns HEK293. The experiment is described as above. To be noted: Five cell lines viability, CellTiter-Glo ATP luminescence, 48-72 h; max response: hits give low values. The gist of the method:
as §1

In a further experiment the test system is PC49. Put plainly: qHTS profiling for inhibitors of Plasmodium falciparum proliferation (AID 504749). As to conditions: P. falciparum in erythrocytes, SYBR Green DNA, 72 h; series mostly up to 28.7 µM. The gist of the method: (§2)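 Infected RBCs, 0.3% parasitemia/2.5% Hct final; cpd 72 h, 37 C, 5% CO2; lysis buffer with saponin/triton/SYBR Green I, o/n RT dark; FI 485/535; norm. to artemisinin (0.29 uM) and DMSO.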

For a further experiment, the system named is SC27B. The experiment is described as above. To be noted: P. falciparum in erythrocytes, SYBR Green DNA, 72 h; series mostly up to 28.7 µM. The gist of the method: as §2
A further experiment relates to TAB109. The description is as above. As to conditions: P. falciparum in erythrocytes, SYBR Green DNA, 72 h; series mostly up to 28.7 µM. Summed up:
as §2

Another experiment relates to W2. Described as above. As to conditions: P. falciparum in erythrocytes, SYBR Green DNA, 72 h; series mostly up to 28.7 µM. Summed up:
as §2

Molecules are shown by their SMILES. Several values for one entry are separate records, joined by “and”; a condition that tells them apart may be missing. Equal values may be shown once. Results filed as inconclusive are left out. Values without a mark were called inactive. Activity calls are given as the source filed them. The call rests on the fitted dose curve; in most records, active means well fitted inhibition curve with a large enough effect; inconclusive means small, poorly fitted or top-dose-only effect; inactive means flat fitted curve, though single readings scatter.
Further: nearly all actives have a fitted effect of over 60% in size.
Potency means the concentration at half of the fitted maximal effect.

With `COCCOC(=O)C1=C(C)NC2=C(C(=O)CC(c3ccccc3OC)C2)C1c1cccc(O)c1` (configuration not stated), the results for the max response in the experiment on HaCat and in the experiment with KB-3-1 were -1.34% and -11.3%, respectively.
On to `Nc1nc(F)nc2c1ncn2[C@@H]1O[C@H](COP(=O)(O)O)[C@@H](O)[C@H]1O`, for which, in the experiment with HEK293, the max response was -8.85%. The call in the experiment on KB-3-1 was inactive.
For `O=c1[nH]cnc2c1ncn2[C@H]1CC[C@@H](CO)O1`, the molecule was called inactive in the experiment with PC49 and in the experiment on TAB109. For the same molecule, the Potency entry in the experiment on SC27B was “inactive”. Moreover, the Potency with W2 is 13.5 µM (active).
With `CC(C)=CC[C@@H](O)C1=CC(=O)c2c(O)ccc(O)c2C1=O`, the call in the experiment on HaCat was inactive. The max response with KB-3-1 was 6.3%.
Take `NC(=O)c1cnc(-c2ccc(C3(N)CCC3)cc2)c(-c2ccccc2)c1`: the Potency in the experiment with HEK293 is 23.5 µM (active) and 18.4 µM (active). Besides, the max response in the experiment on HaCat is -22.7%; with KB-3-1, -11.5%.
On to `CN[C@@H](C)C(=O)N[C@H]1CN(C(=O)CC(C)C)CC[C@H]2CC[C@@H](C(=O)NC(c3ccccc3)c3ccccc3)N2C1=O`, for which the max response is -1.1% with HEK293; 2.72% and 0.688% in the experiment on KB-3-1. Also, in the experiment with HaCat, the Potency is 16.6 µM (active) and 23.1 µM (active).
In the case of `Cc1ccc([C@@H]2O[C@H](CO)[C@@H](O)[C@H](O)[C@@H]2O)cc1Cc1ccc(-c2ccc(F)cc2)s1`, the Potency in the experiment with HEK293 is 14.8 µM (active). In addition, the outcome with HaCat and in the experiment on KB-3-1 was inactive.
For `O=c1cc(-c2ccccc2)oc2cc(O)c(O)c(O)c12`, the max response with HEK293 was -21.5%; in the experiment with HaCat it was 1.36%; with KB-3-1 it was -0.922%.

These data come from PubChem BioAssay (NCATS).
